In the supplement of paper PMC4466236:
Over roughly 33,000 sequences, “E-score (dimensionless, -0.5 to 0.5)” has its median near -0.058; the highest 2% begin near 0.35. Many of the other results were omitted from the sample, so the highest values are more common in it than they were.

What follows are sequences tested on MvaT (assay: PBM 8-mer E-score (mean of HK and ME arrays) (E-score (dimensionless, -0.5 to 0.5)); higher = stronger relative binding preference).
Description: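 Protein binding microarray: GST-tagged full-length MvaT (P. aeruginosa PAO1) bound to two universal double-stranded 60-mer arrays (ME and HK), each with a constant 25-mer primer and a variable 35-mer region covering all 8-mers. The 8-mer E-score (rank-based, range -0.5 to 0.5, >0.45 = specific binding) is the mean of the two arrays.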
With AACACCCG the “PBM 8-mer E-score” value was 0.00525.
ATTTAAGA was tested, and the “PBM 8-mer E-score” value was 0.239.
In the case of ATATTTGG, the “PBM 8-mer E-score” value is reported as 0.177.
With ATGATATG the “PBM 8-mer E-score” value was 0.199.
For TGCGTCAA, the “PBM 8-mer E-score” value was -0.0324.
For GAAGTTAA, the “PBM 8-mer E-score” value was 0.317.
GATATTTA was tested, and the “PBM 8-mer E-score” value was 0.326.
For GACTTATA, the “PBM 8-mer E-score” value was 0.312.
For AATTAATG, the “PBM 8-mer E-score” value was 0.359.
For CCATGTAA, the “PBM 8-mer E-score” value was 0.171.
ATTATGTC was tested, and the “PBM 8-mer E-score” value was 0.305.
CAGACGGA was tested, and the “PBM 8-mer E-score” value was -0.156.
For GGCACCCA, the “PBM 8-mer E-score” value was -0.148.
AAAGCTCC was tested, and the “PBM 8-mer E-score” value was -0.295.
For AATAATTC, the “PBM 8-mer E-score” value was 0.344.
With ACACGAGT the “PBM 8-mer E-score” value was -0.0299.
For TGAATTAA, the “PBM 8-mer E-score” value was 0.376.
In the case of ATGATAAC, the “PBM 8-mer E-score” value is reported as 0.178.
In the case of CAGTTAAC, the “PBM 8-mer E-score” value is reported as 0.221.
With CAGGTGTC the “PBM 8-mer E-score” value was -0.277.
ATATTGTC was tested, and the “PBM 8-mer E-score” value was 0.346.
For AAGGGTAA, the “PBM 8-mer E-score” value was 0.109.
With AAATATAA the “PBM 8-mer E-score” value was 0.442.
With ACATAACT the “PBM 8-mer E-score” value was 0.268.
ACAAATTA was tested, and the “PBM 8-mer E-score” value was 0.35.
AGTAATAA was tested, and the “PBM 8-mer E-score” value was 0.327.
AAAAATGT was tested, and the “PBM 8-mer E-score” value was 0.0973.
For CACCCAGA, the “PBM 8-mer E-score” value was -0.158.
For CGCGTGAA, the “PBM 8-mer E-score” value was 0.0803.
In the case of TCTTATCA, the “PBM 8-mer E-score” value is reported as 0.177.
CAACCCGC was tested, and the “PBM 8-mer E-score” value was -0.00327.
In the case of AGAGAAAT, the “PBM 8-mer E-score” value is reported as 0.134.
CAGTTATA was tested, and the “PBM 8-mer E-score” value was 0.36.
With AGTTAAAT the “PBM 8-mer E-score” value was 0.383.
For GTTTAAAC, the “PBM 8-mer E-score” value was 0.406.
With CATATTGA the “PBM 8-mer E-score” value was 0.264.
For AAGCTCTA, the “PBM 8-mer E-score” value was -0.217.
In the case of CACATATA, the “PBM 8-mer E-score” value is reported as 0.405.
For ATTAAAGG, the “PBM 8-mer E-score” value was 0.156.
CTAAAAAA was tested, and the “PBM 8-mer E-score” value was 0.0548.
With CTATATAA the “PBM 8-mer E-score” value was 0.421.
In the case of TATAAGGA, the “PBM 8-mer E-score” value is reported as 0.348.
AAAACTTG was tested, and the “PBM 8-mer E-score” value was 0.1.
For GGTAATAC, the “PBM 8-mer E-score” value was 0.249.
With ATCTAATC the “PBM 8-mer E-score” value was 0.167.
In the case of GAGAGTAC, the “PBM 8-mer E-score” value is reported as -0.0129.
For CCCTTCAG, the “PBM 8-mer E-score” value was -0.27.
For ACGCGGCG, the “PBM 8-mer E-score” value was -0.275.
CAGTTTAA was tested, and the “PBM 8-mer E-score” value was 0.26.
GCAGTTCC was tested, and the “PBM 8-mer E-score” value was -0.18.
In the case of ATTTTTTC, the “PBM 8-mer E-score” value is reported as 0.132.
CATATGCA was tested, and the “PBM 8-mer E-score” value was 0.164.
With CAGTAGCC the “PBM 8-mer E-score” value was -0.125.
ATAAATAT was tested, and the “PBM 8-mer E-score” value was 0.44.
For TAGTTACA, the “PBM 8-mer E-score” value was 0.247.
In the case of AAGTTCCA, the “PBM 8-mer E-score” value is reported as 0.2.
With ACAGGAAC the “PBM 8-mer E-score” value was -0.0162.
With AGCCACCA the “PBM 8-mer E-score” value was -0.0502.
AATAATCT was tested, and the “PBM 8-mer E-score” value was 0.314.
For CAAACTAC, the “PBM 8-mer E-score” value was 0.248.
For CATAAGAA, the “PBM 8-mer E-score” value was 0.126.
In the case of CATGTCAG, the “PBM 8-mer E-score” value is reported as -0.042.
TACTCCAA was tested, and the “PBM 8-mer E-score” value was 0.097.
In the case of CAGGAGAG, the “PBM 8-mer E-score” value is reported as -0.196.
For AGTATTAC, the “PBM 8-mer E-score” value was 0.306.
In the case of CTAATGAA, the “PBM 8-mer E-score” value is reported as 0.132.
For ACCTGGGG, the “PBM 8-mer E-score” value was -0.366.
GATCTGAC was tested, and the “PBM 8-mer E-score” value was -0.0641.
With TAGTTTAA the “PBM 8-mer E-score” value was 0.398.
In the case of CACAACCG, the “PBM 8-mer E-score” value is reported as -0.028.
In the case of GGATTTAA, the “PBM 8-mer E-score” value is reported as 0.283.
With GAGTTATA the “PBM 8-mer E-score” value was 0.369.
CCGGGACC was tested, and the “PBM 8-mer E-score” value was -0.311.
In the case of TACCTCAA, the “PBM 8-mer E-score” value is reported as 0.05.
GTATACAC was tested, and the “PBM 8-mer E-score” value was 0.209.
With CATATATG the “PBM 8-mer E-score” value was 0.449.
With AATTGTTA the “PBM 8-mer E-score” value was 0.377.
AGTAGAGA was tested, and the “PBM 8-mer E-score” value was 0.0385.
With TATAACAA the “PBM 8-mer E-score” value was 0.355.
In the case of CTTCCCCC, the “PBM 8-mer E-score” value is reported as -0.176.
In the case of CAGGTGAG, the “PBM 8-mer E-score” value is reported as -0.208.
In the case of TGACTGCA, the “PBM 8-mer E-score” value is reported as -0.107.
With GTGTATAA the “PBM 8-mer E-score” value was 0.202.
With ACGTTAAA the “PBM 8-mer E-score” value was 0.256.
In the case of ATTTCGTC, the “PBM 8-mer E-score” value is reported as 0.0525.
In the case of CCAATGAA, the “PBM 8-mer E-score” value is reported as -0.1.
For ACATAACG, the “PBM 8-mer E-score” value was 0.183.
For ACTTATAT, the “PBM 8-mer E-score” value was 0.424.
For CGCACCCC, the “PBM 8-mer E-score” value was -0.26.
In the case of ACATATGG, the “PBM 8-mer E-score” value is reported as 0.145.
For AAAGTTAT, the “PBM 8-mer E-score” value was 0.36.
CGGAGGGA was tested, and the “PBM 8-mer E-score” value was -0.311.
With AACTAGGA the “PBM 8-mer E-score” value was 0.0115.
With AATCGAAC the “PBM 8-mer E-score” value was 0.176.
With AGCCTGTA the “PBM 8-mer E-score” value was -0.00993.
With CCTATCTC the “PBM 8-mer E-score” value was 0.0122.
CCGATATA was tested, and the “PBM 8-mer E-score” value was 0.333.
In the case of CATTAGAA, the “PBM 8-mer E-score” value is reported as -0.0258.
In the case of ACAGACTA, the “PBM 8-mer E-score” value is reported as 0.136.
For AACATTTG, the “PBM 8-mer E-score” value was 0.103.
In the case of CCCTACCC, the “PBM 8-mer E-score” value is reported as -0.224.
For CGTCCAGA, the “PBM 8-mer E-score” value was -0.16.
For TAATTATA, the “PBM 8-mer E-score” value was 0.462.
In the case of GCTATACA, the “PBM 8-mer E-score” value is reported as 0.135.
AATTATGG was tested, and the “PBM 8-mer E-score” value was 0.285.
In the case of AAAAAATG, the “PBM 8-mer E-score” value is reported as 0.0805.
For CAAATGTA, the “PBM 8-mer E-score” value was 0.0762.
For ATGTCCTG, the “PBM 8-mer E-score” value was -0.157.
GCATACCA was tested, and the “PBM 8-mer E-score” value was -0.104.
AATAAAAA was tested, and the “PBM 8-mer E-score” value was 0.415.
AAAATAAA was tested, and the “PBM 8-mer E-score” value was 0.409.
In the case of AAATTAAC, the “PBM 8-mer E-score” value is reported as 0.27.
CATGTATA was tested, and the “PBM 8-mer E-score” value was 0.264.
With ACATTGCC the “PBM 8-mer E-score” value was 0.0616.
With GTTATAAA the “PBM 8-mer E-score” value was 0.345.
In the case of AATATAGC, the “PBM 8-mer E-score” value is reported as 0.343.
For GATGTTAA, the “PBM 8-mer E-score” value was 0.277.
ATACAAAT was tested, and the “PBM 8-mer E-score” value was 0.35.
In the case of AATTTGGC, the “PBM 8-mer E-score” value is reported as 0.161.
In the case of CGGTAGCC, the “PBM 8-mer E-score” value is reported as -0.317.
With ACTAATTG the “PBM 8-mer E-score” value was 0.308.
With AAAGTATA the “PBM 8-mer E-score” value was 0.41.
For CGTATTAG, the “PBM 8-mer E-score” value was 0.0961.
For ACAACAAG, the “PBM 8-mer E-score” value was 0.138.
GTTAAAAA was tested, and the “PBM 8-mer E-score” value was 0.239.
In the case of CCGCAAGA, the “PBM 8-mer E-score” value is reported as -0.078.
For ATACCCTC, the “PBM 8-mer E-score” value was -0.12.
GTCGAGAA was tested, and the “PBM 8-mer E-score” value was -0.0478.
In the case of AGTTAAGG, the “PBM 8-mer E-score” value is reported as 0.135.
With ATGTTATA the “PBM 8-mer E-score” value was 0.442.
ACAATAAG was tested, and the “PBM 8-mer E-score” value was 0.276.
With AATCTCGG the “PBM 8-mer E-score” value was 0.0949.
With GCAATTAA the “PBM 8-mer E-score” value was 0.324.
ATTTACTC was tested, and the “PBM 8-mer E-score” value was 0.0973.
In the case of GCTGCTAA, the “PBM 8-mer E-score” value is reported as -0.101.
In the case of ATATACAC, the “PBM 8-mer E-score” value is reported as 0.336.
For AAACTTAC, the “PBM 8-mer E-score” value was 0.306.
In the case of CTATGCAG, the “PBM 8-mer E-score” value is reported as -0.146.
In the case of CCGGTAAA, the “PBM 8-mer E-score” value is reported as 0.0751.
For AAAACTGT, the “PBM 8-mer E-score” value was 0.0621.
For CTTAATTA, the “PBM 8-mer E-score” value was 0.454.
AATGGTTC was tested, and the “PBM 8-mer E-score” value was -0.0396.
For TAATAGTA, the “PBM 8-mer E-score” value was 0.362.
In the case of AGTTGCAT, the “PBM 8-mer E-score” value is reported as 0.182.
With ACTCATCA the “PBM 8-mer E-score” value was 0.0732.
TAGCATCA was tested, and the “PBM 8-mer E-score” value was 0.0156.
CAAATTTA was tested, and the “PBM 8-mer E-score” value was 0.22.
For CCAGATGG, the “PBM 8-mer E-score” value was -0.281.
For GCTTATAC, the “PBM 8-mer E-score” value was 0.166.
AATTATTG was tested, and the “PBM 8-mer E-score” value was 0.351.
For ATTATTCA, the “PBM 8-mer E-score” value was 0.328.
With AACCATCA the “PBM 8-mer E-score” value was -0.0905.
For CCGTAGGA, the “PBM 8-mer E-score” value was -0.216.
ACAGATAA was tested, and the “PBM 8-mer E-score” value was 0.287.
AGATAATG was tested, and the “PBM 8-mer E-score” value was 0.295.
With AAATTCAA the “PBM 8-mer E-score” value was 0.226.
With AATATAGT the “PBM 8-mer E-score” value was 0.398.
ATATTACG was tested, and the “PBM 8-mer E-score” value was 0.299.
With AACAAATG the “PBM 8-mer E-score” value was 0.172.
In the case of GACCCAGC, the “PBM 8-mer E-score” value is reported as -0.26.
With CAATTTTA the “PBM 8-mer E-score” value was 0.293.
In the case of AAAATTTG, the “PBM 8-mer E-score” value is reported as 0.221.
With AACAATAA the “PBM 8-mer E-score” value was 0.422.
With GGGTTGAC the “PBM 8-mer E-score” value was -0.213.
In the case of AGATCGAG, the “PBM 8-mer E-score” value is reported as -0.129.
For ATCAGTGA, the “PBM 8-mer E-score” value was -0.0827.
With TTATTGAA the “PBM 8-mer E-score” value was 0.279.
GACTTTGC was tested, and the “PBM 8-mer E-score” value was 0.127.
TAAATCTA was tested, and the “PBM 8-mer E-score” value was 0.183.
GATAATAC was tested, and the “PBM 8-mer E-score” value was 0.301.
For GTATATGA, the “PBM 8-mer E-score” value was 0.245.
For CATATCAA, the “PBM 8-mer E-score” value was 0.174.
For AATAATAC, the “PBM 8-mer E-score” value was 0.419.
In the case of AATAAACT, the “PBM 8-mer E-score” value is reported as 0.293.
